Consider 36 compounds from PubChem BioAssay AID1461 (National Center for Advancing Translational Sciences (NCATS), 2008).

Each structure is given as a SMILES string. The campaign covered roughly 220,000 compounds. About 2,300 (1%) were called active. Inconclusive results (about 6%) are left out. The entries come from a sample that favours actives as a whole. A number with no mark means an inactive call. Calls come from the whole dose curve; as a rule, active = well fitted inhibition curve with a large enough effect; inconclusive = small, poorly fitted or top-dose-only effect, or effect the other way; inactive = no such curve, though single readings can be large or run the other way.
% is set by controls: 0 for no effect and ±100 for the full control effect; potency is the fitted concentration of half-maximal effect.

Chain of Neuropeptide S receptor (Homo sapiens) (Q6W5P4 whole entry, looked up): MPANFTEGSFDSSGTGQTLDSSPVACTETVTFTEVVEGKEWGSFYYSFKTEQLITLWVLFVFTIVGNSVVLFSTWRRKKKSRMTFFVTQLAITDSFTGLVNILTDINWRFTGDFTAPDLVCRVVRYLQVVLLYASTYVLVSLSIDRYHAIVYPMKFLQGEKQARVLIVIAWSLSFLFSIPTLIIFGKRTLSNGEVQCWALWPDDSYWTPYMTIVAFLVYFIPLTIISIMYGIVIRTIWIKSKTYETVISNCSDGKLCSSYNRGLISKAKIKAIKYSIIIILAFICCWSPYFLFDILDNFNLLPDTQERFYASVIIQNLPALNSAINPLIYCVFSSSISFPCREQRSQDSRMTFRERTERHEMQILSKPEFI

The test concerns the target Neuropeptide S receptor (Homo sapiens) (UniProt Q6W5P4). As to the kind of experiment: qHTS Assay for Antagonists of the Neuropeptide S Receptor: cAMP Signal Transduction. Note: nearly all actives have a fitted effect of over 50% in size. Particulars: CHO-NPSR cells, cAMP TR-FRET, antagonist mode; series mostly up to 38.3 µM; activity change, negative = inhibition: at the top concentration.
`O=C(Nc1ccc(Sc2ccc(Br)cc2)cc1)c1ccco1`: the “activity change, negative = inhibition” value was -22.6% [at 46.1 µM].
Consider `COc1cc(/C=N/O)ccc1OCc1ccc([N+](=O)[O-])cc1`, for which the “activity change, negative = inhibition” value is -0.175%.
Same read-out and setting: the value for `CSCC[C@H](NC(=O)CCCn1nnc2ccccc2c1=O)C(=O)O` was -7.89%; that for `COC(=O)c1cc(C(=O)OCC(=O)Nc2cc(C)on2)cc([N+](=O)[O-])c1` was -14.2%; that for `S=c1[nH]c2ccccc2c2ccccc12` was -17.7%.
As to `Cc1cccc2cc(CN(Cc3nnnn3Cc3ccccc3)C3CCCC3)c(=O)[nH]c12`, the “activity change, negative = inhibition” value is -29.8% [at 46.1 µM].
Still for that read-out and setting: under `CC(C)OP(=O)(OC(C)C)C(Nc1ccccc1)c1cccc([N+](=O)[O-])c1` (stereo unspecified) stands -43.6%; under `N#CC1=C(N)Oc2c(sc3ccccc23)C1c1ccco1` (stereo unspecified), -7.26% [at 7.67 µM].
In the case of `O=C(Nc1ccccc1Cl)/C(Cl)=C(\Cl)S(=O)c1ccccc1` (stereo unspecified), the Potency is 7.94 µM (active).
As for `CC(C)CCn1c(CN(C)Cc2ccccc2)nc2c1c(=O)n(C)c(=O)n2C`, the “activity change, negative = inhibition” value was -20.1% [at 46.1 µM].
Still for that read-out and setting: the value for `CN(C)C(=S)Nc1ccc(Br)cc1Cl` was -9.99%.
Take `O=C(Nc1ccccc1)O/N=C1/CCCc2occc21`: the “activity change, negative = inhibition” value is 2.04%.
Turning to `S=c1[nH]nc(-c2cccnc2)n1/N=C/C(Cl)=C\c1ccccc1`, the “activity change, negative = inhibition” value was -30.4%.
For the compound `CSc1c(SCc2ccccc2)cnn(Cc2ccccc2)c1=O`, the Potency was 10 µM (active).
In the case of `COCCn1c(CN(Cc2ccccc2)Cc2ccccc2)nc2c1c(=O)n(C)c(=O)n2C`, the activity change, negative = inhibition was -20.7% [at 46.1 µM].
Turning to `O=C(Nc1cccnc1Oc1ncnc2cc(Cl)ccc12)c1ccc(F)cc1`, the “activity change, negative = inhibition” value is 4.01%.
Turning to `O=C(O)CCC(=O)Nc1nc2ccc([N+](=O)[O-])cc2s1`, the “activity change, negative = inhibition” value is 36.1%.
On the same count and under the same terms, under `Cc1cc(C)c(C)c(S(=O)(=O)N[C@@H](C)C(=O)OC(C)C(=O)NC(N)=O)c1C` (stereo partly specified) stands 16.8%.
The same measure, in the same setting: under `CCC(=O)NCCc1nc2ccccc2n1CC` stands -9.81% [at 46.1 µM].
As for `Cc1ccccc1OCC(=O)Nc1ccc(N2CCN(C(=O)C(C)C)CC2)c(Cl)c1`, the Potency is 12.6 µM (active).
`CCC1=NN2C(=N)/C(=C/c3cc(C)n(-c4ccccc4)c3C)C(=O)N=C2S1`: the “activity change, negative = inhibition” value is 19.1%.
On to `O=S(=O)(c1ccc(F)cc1)N1CC=C(c2ccccc2)CC1`, for which the “activity change, negative = inhibition” value was -0.503% [at 7.67 µM].
`Cc1ccc(-c2csc(NC(=O)c3cccs3)n2)cc1`: the “activity change, negative = inhibition” value is -24.1% [at 46.1 µM].
Consider `Cc1ccc(-c2c[n+](CC(=O)Nc3ccccc3)c3n2CCC3)cc1`, for which the “activity change, negative = inhibition” value is -1.52%.
As to `Cc1ccc(SC(CC(=O)c2ccc(C(C)(C)C)cc2)C(=O)O)cc1` (stereo unspecified), the Potency is 10 µM (active).
In the case of `Nc1scc[n+]1Cc1cccc2cccnc12`, the “activity change, negative = inhibition” value was -4.76%.
Same read-out and setting: under `COc1ccc(C(CC(=O)N2CCN(c3ccccc3)CC2)c2c(O)cc(OC)cc2OC)cc1` (stereo unspecified) stands -25.2%; under `Cc1nn(-c2ccccn2)c2c1C(c1ccncc1)C1=C(CC(C)(C)CC1=O)N2` (stereo unspecified), -14.2% [at 46.1 µM].
Same read-out and setting: the value for `COCc1cc(=O)[nH]c(-c2ccc(C(F)(F)F)cc2)n1` was -8.06%.
As for `Cc1cc(C)c2c3c(sc2n1)C(c1ccccc1)C(C#N)=C(N)O3` (stereo unspecified), the Potency is 10 µM (active).
Consider `CCCc1ccc(OCc2ccc(C(=O)N/N=C/c3cccc([N+](=O)[O-])c3)o2)c(OC)c1`, for which the Potency is 10 µM (active).
Regarding `COc1ccc(/C=C/c2nnc(NC(=O)C(C)C)s2)cc1`, the “activity change, negative = inhibition” value is 1.52%.
Consider `O=C(Nc1ccc2c(c1)OCCO2)c1ccoc1`, for which the “activity change, negative = inhibition” value is -1.7%.
Take `Cc1ccc(C(O)P(=O)(OC(C)C)c2ccc(N(C)C)cc2)cc1` (stereo unspecified): the “activity change, negative = inhibition” value was 7.66%.
In the case of `CC(=O)Nc1ccc(CC#N)cc1`, the “activity change, negative = inhibition” value is -15.3%.
On the same count and under the same terms, under `CN(c1ccccc1)S(=O)(=O)c1ccc(Cl)c(C(=O)OCC(=O)NCc2ccco2)c1` stands -0.308%.
